The panel holds about 79,000 compounds, 15% with a hit somewhere; the sample as a whole holds those more often. A number with no mark means an inactive call. Calls of active or inactive are those of the source. Rule as the data show it: active = growth inhibition above about 70%; inactive = the rest.

One test can be described thus: NCI Yeast Anticancer Drug Screen. Data for the cln2 rad14 strain (AID 165).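 Also: 0% = growth equal to vehicle treated cultures.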 To be noted: S. cerevisiae cln2 rad14 strain, at 50.0 µM (retest, dose inferred, filed as 5.0), stronger effect = higher value. Put shortly:
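Yeast carrying cln2 and rad14 alterations (cell cycle control and DNA damage repair) were exposed to compounds. Growth inhibition was measured against vehicle-treated controls.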
For the compound `COC(=O)[C@H]1O[C@H]1c1ccncc1`, the growth inhibition was -17%.

For the compound `O=[N+]([O-])c1ccc(NSc2ccccc2)cc1`, the growth inhibition was 99% (active).

On to `OCCOCCO[P+]1(OCCOCCO)n2c3ccc2C(c2ccccc2)=C2C=CC(=N2)C(c2ccccc2)=c2ccc(n21)=C(c1ccccc1)C1=NC(=C3c2ccccc2)C=C1`, for which the growth inhibition is 99% (active).

Turning to `NCCSC1(O)C(=O)c2ccccc2-c2ccccc21` (stereo not given), the growth inhibition is 99% (active).

For `C/C=C(\C)C(=O)O[C@@H]1CC(C)(C)CC2C3=CCC4[C@]56CC[C@](O)(OC5)C(C)(C)C6CC[C@@]4(C)C3(C)CC[C@]21C(=O)O` (stereo not given in full), the growth inhibition was 94% (active).

Turning to `CSC(=S)NN=C1CCCCC1`, the growth inhibition was 78% (active).

For `O=C1c2ccccc2C(O)(C#Cc2ccccc2)c2cnccc21` (stereo not given), the growth inhibition is 96% (active).

As to `CCCCCC(CCCCC)C(=O)O`, the growth inhibition was 50%.

In the case of `CC(C)(N=Nc1ccc([N+](=O)[O-])cc1)[N+](=O)[O-]`, the growth inhibition is 99% (active).

On to `CCCCCCCCCCCCCC(=O)N1CCOCC1`, for which the growth inhibition is 99% (active).

As to `CCOc1ccccc1-c1nc2c(s1)C(=O)c1ccccc1C2=O`, the growth inhibition is 98% (active).

Consider `c1ccc2c(c1)C[n+]1ccc3ccccc3c1-c1c3ccccc3cc[n+]1C2`, for which the growth inhibition is 18%.

Take `Nc1cc2c(c[n+](CCCCCCCCCC[n+]3cc4c5ccccc5c(N)cc4c4ccccc43)c3ccccc23)c2ccccc12`: the growth inhibition is 92% (active).

For the compound `Cc1ccc(N=C(N)NN=C(c2ccc(Cl)cc2)c2ccc(Cl)cc2)cc1`, the growth inhibition was 22%.

Turning to `O/N=C(/C[n+]1csc2ccccc21)c1ccccc1`, the growth inhibition was 32%.

Turning to `COc1ccc(C2Oc3c(cccc3OC)C=C2[N+](=O)[O-])cc1` (stereo not given), the growth inhibition was 92% (active).

For `O=C(O)c1c2c(cc3c1CC1(Cc4cc5c(cc4C1=O)CCC5)C3)CCC2` (stereo not given), the growth inhibition is 37%.

`CSc1ncnc2ncn(C3OC(CO)C(O)C3O)c12` (stereo not given): the growth inhibition was -3%.

For the compound `CC1SC(=S)N(c2ccc(Cl)cc2)C1=O` (stereo not given), the growth inhibition is 28%.

With `CCOC(=O)C(C(C)=O)C1=C(Cl)C(=O)c2ccccc2C1=O` (stereo not given), the growth inhibition is 100% (active).

Consider `CC(C)(C)c1cc(C(O)(C(F)(F)F)C(F)(F)F)c(S)c(C(O)(C(F)(F)F)C(F)(F)F)c1`, for which the growth inhibition is 98% (active).

`O=[N+]([O-])C1C(c2ccccc2)CC=CC1N1CCCC1` (stereo not given): the growth inhibition is 85% (active).

With `COc1ccc2nc3cc(Cl)ccc3c(NCCNc3c4ccc(Cl)cc4nc4ccc(OC)cc34)c2c1`, the growth inhibition is 90% (active).

Turning to `CCN(CC)CCNc1nc(N)c2nc(-c3ccccc3)c(-c3ccccc3)nc2n1`, the growth inhibition was 5%.

`CC(=O)OCC(=O)[C@@]1(O)CC[C@H]2[C@@H]3CCC4=CC(=O)C=C[C@]4(C)[C@@]3(F)[C@@H](O)C[C@@]21C`: the growth inhibition was 5%.

As to `O=Cc1cc(S(=O)(=O)c2ccc(O)c(C=O)c2)ccc1O`, the growth inhibition is 25%.

Consider `OCc1cccc2c1Oc1ccccc1S2`, for which the growth inhibition is 17%.

Turning to `O=C(CCN1CCCC1)c1ccc(Oc2ccc(F)cc2)cc1`, the growth inhibition is 68%.

Take `Cc1ccccc1N1CCN(c2c3c(nc4ccccc24)CCCCC3)CC1`: the growth inhibition was 95% (active).

On to `CNC(Cc1ccccc1)c1ccc(OC)c2ccccc12` (stereo not given), for which the growth inhibition was 11%.

Regarding `CCCCN(CCCC)Cc1ccc(NC(C(=O)c2ccccc2)c2ccccc2)cc1` (stereo not given), the growth inhibition is 34%.

Take `CCS(=O)(=O)/C=C(\C#Cc1ccccc1)c1ccccc1`: the growth inhibition was 81% (active).

As for `CN(C)c1c([N+](=O)[O-])cc(N2C(=O)C=CC2=O)cc1[N+](=O)[O-]`, the growth inhibition is 99% (active).

For the compound `CNC(=N)c1ccc(NC(=N)c2ccc(NC(=O)c3ccc(C(=O)Nc4ccc(C(=N)Nc5ccc(C(=N)NC)cc5)cc4)cc3)cc2)cc1`, the growth inhibition was 42%.

As for `O=[N+]([O-])c1ccc(-c2nc3ccc(F)cc3[nH]2)o1`, the growth inhibition was 98% (active).

On to `CCCCCCC(=O)CC(SCCN)c1ccccc1Cl` (stereo not given), for which the growth inhibition is 99% (active).

Turning to `O=C(CC(c1ccccc1Cl)C(C(=O)O)c1ccccc1)c1ccccc1` (stereo not given), the growth inhibition was 83% (active).

For `CC([N+](=O)[O-])C1(O)C(=O)c2cccc3cccc1c23` (stereo not given), the growth inhibition was 42%.

Regarding `CC(=O)N(C1=C(Cl)C(=O)c2ccccc2C1=O)c1ccc(Cl)cc1`, the growth inhibition was 99% (active).

`CCOC(=N)CCCSSc1ccc(N=[N+]=[N-])cc1`: the growth inhibition was 97% (active).

The test is the same for the next values; noted with them: S. cerevisiae cln2 rad14 strain, at 50.0 µM, stronger effect = higher value.
As for `COC(=O)[C@H]1O[C@H]1c1ccncc1`, the growth inhibition is 53.8%.

`O=[N+]([O-])c1ccc(NSc2ccccc2)cc1`: the growth inhibition was 90.6% (active).

For the compound `OCCOCCO[P+]1(OCCOCCO)n2c3ccc2C(c2ccccc2)=C2C=CC(=N2)C(c2ccccc2)=c2ccc(n21)=C(c1ccccc1)C1=NC(=C3c2ccccc2)C=C1`, the growth inhibition is 91.4% (active).

Take `NCCSC1(O)C(=O)c2ccccc2-c2ccccc21` (stereo not given): the growth inhibition was 96.2% (active).

`C/C=C(\C)C(=O)O[C@@H]1CC(C)(C)CC2C3=CCC4[C@]56CC[C@](O)(OC5)C(C)(C)C6CC[C@@]4(C)C3(C)CC[C@]21C(=O)O` (stereo not given in full): the growth inhibition was 78.8% (active).

Turning to `CSC(=S)NN=C1CCCCC1`, the growth inhibition was 58.6%.

In the case of `O=C1c2ccccc2C(O)(C#Cc2ccccc2)c2cnccc21` (stereo not given), the growth inhibition is 97% (active).

Consider `CCCCCC(CCCCC)C(=O)O`, for which the growth inhibition is 78% (active).

For `CC(C)(N=Nc1ccc([N+](=O)[O-])cc1)[N+](=O)[O-]`, the growth inhibition was 97.2% (active).

With `CCCCCCCCCCCCCC(=O)N1CCOCC1`, the growth inhibition is 96.5% (active).

On to `CCOc1ccccc1-c1nc2c(s1)C(=O)c1ccccc1C2=O`, for which the growth inhibition is 89.9% (active).

Consider `c1ccc2c(c1)C[n+]1ccc3ccccc3c1-c1c3ccccc3cc[n+]1C2`, for which the growth inhibition was 53%.

Regarding `Nc1cc2c(c[n+](CCCCCCCCCC[n+]3cc4c5ccccc5c(N)cc4c4ccccc43)c3ccccc23)c2ccccc12`, the growth inhibition is 87.8% (active).

With `Cc1ccc(N=C(N)NN=C(c2ccc(Cl)cc2)c2ccc(Cl)cc2)cc1`, the growth inhibition is 98% (active).

Consider `O/N=C(/C[n+]1csc2ccccc21)c1ccccc1`, for which the growth inhibition was 37%.

On to `COc1ccc(C2Oc3c(cccc3OC)C=C2[N+](=O)[O-])cc1` (stereo not given), for which the growth inhibition is -4.5%.

Regarding `O=C(O)c1c2c(cc3c1CC1(Cc4cc5c(cc4C1=O)CCC5)C3)CCC2` (stereo not given), the growth inhibition was 88.7% (active).

On to `CSc1ncnc2ncn(C3OC(CO)C(O)C3O)c12` (stereo not given), for which the growth inhibition is 53%.

For `CC1SC(=S)N(c2ccc(Cl)cc2)C1=O` (stereo not given), the growth inhibition was -108%.

As to `CCOC(=O)C(C(C)=O)C1=C(Cl)C(=O)c2ccccc2C1=O` (stereo not given), the growth inhibition was 89.7% (active).

On to `CC(C)(C)c1cc(C(O)(C(F)(F)F)C(F)(F)F)c(S)c(C(O)(C(F)(F)F)C(F)(F)F)c1`, for which the growth inhibition is 99% (active).

For `O=[N+]([O-])C1C(c2ccccc2)CC=CC1N1CCCC1` (stereo not given), the growth inhibition is 93.9% (active).

As for `COc1ccc2nc3cc(Cl)ccc3c(NCCNc3c4ccc(Cl)cc4nc4ccc(OC)cc34)c2c1`, the growth inhibition is 98.4% (active).

Take `CCN(CC)CCNc1nc(N)c2nc(-c3ccccc3)c(-c3ccccc3)nc2n1`: the growth inhibition was 27.6%.

As for `CC(=O)OCC(=O)[C@@]1(O)CC[C@H]2[C@@H]3CCC4=CC(=O)C=C[C@]4(C)[C@@]3(F)[C@@H](O)C[C@@]21C`, the growth inhibition is 66.2%.

Take `O=Cc1cc(S(=O)(=O)c2ccc(O)c(C=O)c2)ccc1O`: the growth inhibition is 97.5% (active).

Turning to `OCc1cccc2c1Oc1ccccc1S2`, the growth inhibition was -59.5%.

As to `O=C(CCN1CCCC1)c1ccc(Oc2ccc(F)cc2)cc1`, the growth inhibition is 54.7%.

As to `Cc1ccccc1N1CCN(c2c3c(nc4ccccc24)CCCCC3)CC1`, the growth inhibition is 96.4% (active).

For the compound `CNC(Cc1ccccc1)c1ccc(OC)c2ccccc12` (stereo not given), the growth inhibition is 7.7%.

Consider `CCCCN(CCCC)Cc1ccc(NC(C(=O)c2ccccc2)c2ccccc2)cc1` (stereo not given), for which the growth inhibition was 97.2% (active).

With `CCS(=O)(=O)/C=C(\C#Cc1ccccc1)c1ccccc1`, the growth inhibition is 80.3% (active).

In the case of `CN(C)c1c([N+](=O)[O-])cc(N2C(=O)C=CC2=O)cc1[N+](=O)[O-]`, the growth inhibition was 90.8% (active).

On to `CNC(=N)c1ccc(NC(=N)c2ccc(NC(=O)c3ccc(C(=O)Nc4ccc(C(=N)Nc5ccc(C(=N)NC)cc5)cc4)cc3)cc2)cc1`, for which the growth inhibition is 11.7%.

On to `O=[N+]([O-])c1ccc(-c2nc3ccc(F)cc3[nH]2)o1`, for which the growth inhibition is 98.5% (active).

`CCCCCCC(=O)CC(SCCN)c1ccccc1Cl` (stereo not given): the growth inhibition was 98.3% (active).

On to `O=C(CC(c1ccccc1Cl)C(C(=O)O)c1ccccc1)c1ccccc1` (stereo not given), for which the growth inhibition was 91.5% (active).

With `CC([N+](=O)[O-])C1(O)C(=O)c2cccc3cccc1c23` (stereo not given), the growth inhibition was 76.7% (active).

In the case of `CC(=O)N(C1=C(Cl)C(=O)c2ccccc2C1=O)c1ccc(Cl)cc1`, the growth inhibition is 78% (active).

As for `CCOC(=N)CCCSSc1ccc(N=[N+]=[N-])cc1`, the growth inhibition was 98.5% (active).

The record behind these values is PubChem BioAssay (NCI).
